The whole screen tested about 320,000 compounds, of which about 2,100 (0.66%) were called active. Inconclusive results (about 53%) are left out. Calls follow the shape of the dose curve; as a rule, active = well fitted inhibition curve with a large enough effect in the signal ratio, with a control signal flat (not every such curve was filed as active); inconclusive = small, poorly fitted or top-dose-only effect, or effect the other way, or a change in a side signal; inactive = flat fitted curve, though single readings scatter; the % refers to the signal ratio. This excerpt belongs to a sample that is enriched for actives.
Potency is read from the fitted curve at half-maximal effect.

The nature of this test: qHTS Assay for Lipid Storage Modulators in Drosophila S3 Cells.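 As to cell number change: cells counted by Cell Tracker Red CMTPX staining in the red channel.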 The settings on record: BODIPY lipid droplet fluorescence, 18-24 h, cells fed with added oleic acid; cell number change: measured here: cell count max response; series mostly up to 46.1 µM. The essentials:
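Laser-scanning cytometry quantifies lipid droplet accumulation (500–530 nm total intensity; droplet/cell object ratio) in oleic acid-fed (400 uM added) Drosophila S3 cells treated with a concentration series. 20 uM Triacsin C defined 100% inhibition.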
On to `Cc1csc(NC(=O)CSc2ncnc3ccccc23)n1`, for which the Potency entry was “inactive” and the cell number change worked out at -0.862%. The like results for `O=C(c1ccco1)N1CCCC(c2nc3c(nnn3Cc3ccccc3)c(=O)[nH]2)C1` (stereo unspecified) were, in that order, “inactive” and 1.8%.

Consider `COc1ccc(N2CCN(CCCNC(=O)CN3C(=O)COc4ccccc43)CC2)cc1`, for which the Potency result is “inactive” and the cell number change was -22.1%. On to `COc1ccccc1CNC(=O)c1sccc1-c1ccccc1`, for which the Potency result is “inactive” and the cell number change came to 7.94%. The like results for `Nc1ncc(S(=O)(=O)c2ccc(Cl)cc2)c(N)n1` were, in that order, “inactive” and 19.4%. Take `Cc1cccc(NC(=S)NN2CCN(C)CC2)c1C`: the Potency entry was “inactive” and the cell number change amounted to 19.2%. The corresponding values for `CC(OC(=O)Cc1c(F)cccc1Cl)C(=O)NC1CCCCC1C` (stereo unspecified) are 16.4 µM (active) and -24.1%.

Regarding `CCc1nc(NC(=O)c2sc(C)nc2C)sc1C(=O)OC`, the Potency entry was “inactive” and the cell number change is -8.97%. Take `O=C(NCCc1nc2ccccc2[nH]1)/C(=C/c1ccco1)NC(=O)c1ccc(Br)o1`: the Potency result was “inactive” and the cell number change is -2.37%. The corresponding values for `Cc1ccc(NC(=O)c2ccco2)c(NC(=O)c2ccccc2)c1` are “inactive” and 11.5%. The corresponding values for `CCN(CC)c1ccc(/C=C2\CCC(/C=C(\C#N)C(=O)Nc3ccccc3F)=C2N2CCOCC2)cc1` are 0.58 µM (active) and 1.95%. For the compound `CN(C)CC(=O)N1c2ccccc2CCc2ccc(NC(=O)c3ccc(N)cc3)cc21`, the Potency result is “inactive”. On to `COc1ccccc1OCC(=O)Nc1ccc(Cl)cc1`, for which the Potency entry is “inactive” and the cell number change is -13.6%. `O=C(CCN1C(=O)/C(=C/c2cccs2)SC1=S)Nc1cccc(C(=O)O)c1`: the Potency was 0.164 µM (active) and the cell number change was found to be -17.1%. The corresponding values for `Cc1[nH]n(-c2ccccc2)c(=O)c1N=Nc1ccc2c(c1)OCO2` are “inactive” and -5.87%.

As to `Cc1ccc(C(=O)NC(Cc2c[nH]c3ccccc23)C(=O)O)cc1` (stereo unspecified), the Potency is 16.4 µM (active) and the cell number change was 8.72%. On to `CCOC(=O)C1CCN(C(=O)CCNC(=O)Cn2ccc3ccccc3c2=O)CC1`, for which the Potency result was “inactive” and the cell number change came out at 0.532%.

Regarding `CC(C)n1cnnc1SCC(=O)Nc1cccc(S(=O)(=O)N(C)c2ccccc2)c1`, the Potency result is “inactive” and the cell number change is -11.3%. The like results for `Cc1ccc(-c2nnn(CC(=O)N(Cc3ccco3)C(C(=O)NC(C)(C)C)c3cccs3)n2)o1` (stereo unspecified) were, in that order, “inactive” and -15.2%. `Nc1nnc(SCc2ccccc2F)s1`: the Potency entry was “inactive” and the cell number change is 16.1%. Regarding `O=S(=O)(N/N=C/c1cn(Cc2ccccc2)c2ccccc12)c1ccccc1`, the Potency result is “inactive” and the cell number change is -19.2%. On to `CSc1ccccc1NC(=O)CN(Cc1ccccc1)S(C)(=O)=O`, for which the Potency entry was “inactive”.

With `O=C1OCC(CO)(CO)N=C1NNc1ccccc1Cl`, the Potency result was “inactive”.

On to `Cc1ccc(/C(O)=C2/C(=O)C(=O)N(CCN3CCOCC3)C2c2ccccn2)cc1` (stereo unspecified), for which the Potency is 29.1 µM (active).

Take `Cc1ccc(S(=O)(=O)n2nc(OC(=O)c3c(F)cccc3Cl)cc2N)cc1`: the Potency result was “inactive” and the cell number change came out at 5.65%.

Source of the values: PubChem BioAssay AID2685 (National Center for Advancing Translational Sciences (NCATS), 2010).
